In PubChem BioAssay:
Inconclusive results are not listed. Active and inactive are the calls of the source.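 Rule for the calls, unless noted: active = percent response above 42, roughly 3 SD of non-fluorescent test compounds; inactive = the rest.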

What was measured:
[1] = rapamycin-like changes in RPL19A-GFP expression – cell-based, S. cerevisiae, multiplex flow cytometry, primary screen (AID 1862; in the data active = percent of DMSO control GFP below about 86%;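 note: lower values mimic rapamycin by blocking the RPL19A rise seen in DMSO cells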); settings: S. cerevisiae RPL19A-GFP strain, flow cytometry fluorescence, 3 h; at 10 µM; stronger effect = lower value
[2] = TOR pathway GLN3 branch reporter MEP2-GFP changes – S. cerevisiae, multiplex flow cytometry, primary screen (AID 1867;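 active = GFP response, as percent of the DMSO control, above the screen-wide mean plus 3 SD, about 139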;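 note: median GFP channel fluorescence of barcode-gated MEP2-GFP cells measured by flow cytometry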); settings: S. cerevisiae MEP2-GFP strain, 3 h, at 10 µM, stronger effect = higher value, 100% means same as DMSO wells
[3] = TOR pathway RTG branch CIT2 reporter changes – S. cerevisiae, GFP fusion, multiplex flow cytometry, primary screen (AID 1870;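 active = percent response above a set limit, the screen-wide mean plus 3 SD, cut at about 130% in these data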;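 note: barcoded CIT2-GFP strain pooled with four other GFP strains with rapamycin as positive control; median GFP fluorescence per well over plate mean of DMSO wells so 100% = DMSO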); settings: S. cerevisiae CIT2-GFP expression, 3 h, at 10 µM, stronger effect = higher value
[4] = TOR pathway LAP4-GFP level changes – S. cerevisiae, multiplex flow cytometry, primary screen (AID 1873;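 active = GFP signal, as percent of the solvent control, above the screen mean plus 3 SD, about 149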); settings: S. cerevisiae LAP4-GFP expression, 3 h, at 10 µM, stronger effect = higher value
[5] = yeast AGP1-GFP level changes, GLN3 branch – cell-based, multiplex flow cytometry, S. cerevisiae, primary screen (AID 1887;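 active = GFP signal above the screen-wide mean plus 3 SD, that is over about 124.5% of the solvent control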;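 note: AGP1-GFP fusion strain of S. cerevisiae within a five-strain barcoded multiplex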); settings: 3 h, at 10 µM, stronger effect = higher value
[6] = reduced mouse 2C T cell binding to pMHC/ICAM-1 vesicles – MLPCN validation set, flow cytometry, LFA-1/ICAM-1 modulator project, pilot screen (AID 2523;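 active = response below a set limit, under 55% cells CD8-positive and vesicle-bound, and CD8 cells' 90th-percentile brightness under 279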;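 for vesicle binding response: mean PE anti-B7-1 fluorescence of CD8+ cells relative to row control; 100% = QL9-loaded vesicles with DMSO vehicle in the same plate row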); settings: 2C mouse CD8+ T cells, at 7 µM, stronger effect = lower value; double positive events: measured here: CD8+/vesicle+ event percentage
[7] = biological target: Integrin beta-1 (Homo sapiens) + Integrin alpha-4 (Homo sapiens) (UniProt P13612+P05556); test: alpha4beta1 integrin LIBS antibody binding reduction – U937 cells, HUTS-21 mAb, flow cytometry, validation set, VLA-4 allosteric modulator project, pilot screen (AID 2674;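 active = inhibition above 50%, about 3 SD of the validation set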;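 note: antibody binding induced by the VLA-4 ligand LDV present at three times its Kd; 0% = LDV ligand with antibody and no compound and 100% = antibody without LDV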); settings: HUTS-21 LIBS mAb binding, at 6.7 µM, stronger effect = higher value, binding induced by LDV ligand
[8] = calorie-restriction mimetic ROS inhibitors, yeast – validation compound set, pilot screen (AID 2706;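 active = superoxide response below 65% of plate, a cut near 3 SD across the whole screen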;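 note: yeast exposed to compound for one week at 30 degrees C before staining; 100% = mean of all compound wells on the same plate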); settings: S. cerevisiae aging, superoxide DHE fluorescence; at 10 µM; stronger effect = lower value
[9] = biological target: Beta-adrenergic receptor kinase 1 (Homo sapiens) (UniProt P25098); test: GRK2 binders displacing RNA aptamer, biochemical, validation, human GRK2, bead flow cytometry (AID 488806;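 active = aptamer binding inhibition above 30%, about 3 SD of noise from non-fluorescent compounds; inactive = inhibition at or below 30%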); settings: bead-bound GRK2, FAM-aptamer displacement, at 10 µM, stronger effect = higher value
[10] = biological target: Beta-2 adrenergic receptor (Homo sapiens) (UniProt P07550); test: agonist-induced loss of surface beta2AR – cell-based, FAP fluorogen, flow cytometry, validation set, pilot screen (AID 504459); settings: Am2.2-beta2AR cells, at 10 µM, stronger effect = higher value;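 note: agonist-driven loss of surface beta2AR via internalization measured by FAP dye flow cytometry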
[11] = biological target: AP-2 complex subunit beta (Homo sapiens) (UniProt P63010); test: beta-arrestin/AP2 interaction blockers – biochemical, validation set, GST-AP2 beads, flow cytometry, pilot screen (AID 504541;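 active = inhibition above 54%, about 3 SD of non-fluorescent compounds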;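 note: AP2 carries R879A mutation and is captured from E. coli lysate; bead-bound FITC arrestin peptide fluorescence measuring arrestin peptide binding to AP2; 0% = DMSO wells and 100% = excess unlabeled arrestin peptide control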); settings: FITC arrestin peptide, at 10 µM, stronger effect = higher value, AP2 beta2 appendage fragment, R879A mutant
[12] = cytosolic pH regulators acting via V-ATPase – S. cerevisiae, pHLuorin, HTS validation (AID 504600; in the data active = response above about 15%;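 note: plate controls were DMSO for no effect and reference compound for full effect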); settings: V-ATPase proton transport, at 10 µM, stronger effect = higher value
[13] = test system: anti-desmoglein-3 scFv antibody binding to human DSG3; test: blockers of pathogenic pemphigus antibody–desmoglein-3 binding – biochemical, validation compound set, bead-based, flow cytometry, pilot screen (AID 588368;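 active = binding below the plate cutoff, the plate median minus 3 SD, with a reading above zero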;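 note: signal is the median channel fluorescence of bead-bound GFP antibody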); settings: Protein G beads, DSG3-Fc, scFv-GFP binding, at 10 µM, stronger effect = lower value
[14] = Nile Red efflux blockade in pump-expressing yeast – validation compound set, multiplex, phenotypic, pilot screen (AID 588506;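 active = efflux inhibition above 0.42, the validation set average plus 4 SD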;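 note: Nile Red retained in cells so higher fluorescence means more efflux inhibition; 0 = negative control wells and 1 = enniatin B 25 µM full block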); settings: S. cerevisiae pump-expressing triplex, Nile Red efflux flow cytometry; at 10 µM; stronger effect = higher value; the pumps come from Candida albicans
[15] = biological target: ATP-binding cassette sub-family B member 6 (Homo sapiens) (UniProt Q9NP58); test: blockers of ABCB6-driven porphyrin uptake – K562-ABCB6 cells, flow cytometry, validation set, pilot screen (AID 588550;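 active = inhibition above the screen-wide mean plus 3 SD, about 51%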;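 note: 0% = DMSO wells and 100% = benzethonium chloride 70 µM positive control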); settings: K562-ABCB6 porphyrin accumulation, 1 h, at 10 µM, stronger effect = higher value
[16] = AML differentiation inducers, ER-HoxA9 marrow cells – cell-based, GFP/MAC1 double positive, flow cytometry, validation set, primary screen (AID 588685;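 active = differentiation response of at least 50%, scaled between solvent and reference control, from cells with both markers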;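 note: compound exposure lasts four days before antibody staining and flow analysis; 0% = DMSO wells and 100% = 5 µM fulvestrant positive control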); settings: stronger effect = higher value, normalized: vehicle 0, fulvestrant 100

Sequence of ATP-binding cassette sub-family B member 6 (Homo sapiens) (Q9NP58 whole entry, looked up): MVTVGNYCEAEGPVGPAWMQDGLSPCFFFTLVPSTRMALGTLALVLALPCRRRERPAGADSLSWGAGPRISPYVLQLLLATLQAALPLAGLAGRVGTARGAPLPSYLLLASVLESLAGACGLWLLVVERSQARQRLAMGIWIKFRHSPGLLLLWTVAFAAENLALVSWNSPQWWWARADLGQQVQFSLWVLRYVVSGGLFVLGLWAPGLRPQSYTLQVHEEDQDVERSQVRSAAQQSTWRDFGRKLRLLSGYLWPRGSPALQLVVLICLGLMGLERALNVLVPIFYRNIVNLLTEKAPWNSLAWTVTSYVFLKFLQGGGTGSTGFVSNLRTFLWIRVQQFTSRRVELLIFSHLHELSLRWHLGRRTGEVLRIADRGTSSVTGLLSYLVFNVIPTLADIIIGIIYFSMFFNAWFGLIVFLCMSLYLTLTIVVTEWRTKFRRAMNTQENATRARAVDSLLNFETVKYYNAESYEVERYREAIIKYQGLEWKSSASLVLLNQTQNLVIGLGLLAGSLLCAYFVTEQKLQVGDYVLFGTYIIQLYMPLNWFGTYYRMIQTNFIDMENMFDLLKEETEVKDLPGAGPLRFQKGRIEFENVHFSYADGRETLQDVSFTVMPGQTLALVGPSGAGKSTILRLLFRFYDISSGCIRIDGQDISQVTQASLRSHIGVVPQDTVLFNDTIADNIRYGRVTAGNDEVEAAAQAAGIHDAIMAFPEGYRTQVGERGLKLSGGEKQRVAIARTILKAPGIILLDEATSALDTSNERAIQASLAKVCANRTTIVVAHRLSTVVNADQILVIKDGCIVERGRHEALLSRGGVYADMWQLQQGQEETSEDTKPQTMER
Sequence of Beta-2 adrenergic receptor (Homo sapiens) (P07550 whole entry, looked up): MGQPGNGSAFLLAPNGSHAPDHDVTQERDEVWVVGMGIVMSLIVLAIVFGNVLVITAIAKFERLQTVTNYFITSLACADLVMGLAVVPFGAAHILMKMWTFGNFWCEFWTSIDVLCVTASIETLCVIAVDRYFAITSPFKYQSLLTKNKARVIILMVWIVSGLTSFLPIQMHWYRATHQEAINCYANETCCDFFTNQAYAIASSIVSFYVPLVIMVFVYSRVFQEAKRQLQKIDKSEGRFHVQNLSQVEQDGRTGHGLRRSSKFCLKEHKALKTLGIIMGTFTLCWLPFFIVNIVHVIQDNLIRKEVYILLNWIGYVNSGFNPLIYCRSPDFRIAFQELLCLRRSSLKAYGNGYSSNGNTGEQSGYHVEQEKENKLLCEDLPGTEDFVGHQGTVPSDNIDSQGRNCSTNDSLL
Sequence of AP-2 complex subunit beta (Homo sapiens) (P63010 whole entry, looked up, the tested form may be a part, one chain of several): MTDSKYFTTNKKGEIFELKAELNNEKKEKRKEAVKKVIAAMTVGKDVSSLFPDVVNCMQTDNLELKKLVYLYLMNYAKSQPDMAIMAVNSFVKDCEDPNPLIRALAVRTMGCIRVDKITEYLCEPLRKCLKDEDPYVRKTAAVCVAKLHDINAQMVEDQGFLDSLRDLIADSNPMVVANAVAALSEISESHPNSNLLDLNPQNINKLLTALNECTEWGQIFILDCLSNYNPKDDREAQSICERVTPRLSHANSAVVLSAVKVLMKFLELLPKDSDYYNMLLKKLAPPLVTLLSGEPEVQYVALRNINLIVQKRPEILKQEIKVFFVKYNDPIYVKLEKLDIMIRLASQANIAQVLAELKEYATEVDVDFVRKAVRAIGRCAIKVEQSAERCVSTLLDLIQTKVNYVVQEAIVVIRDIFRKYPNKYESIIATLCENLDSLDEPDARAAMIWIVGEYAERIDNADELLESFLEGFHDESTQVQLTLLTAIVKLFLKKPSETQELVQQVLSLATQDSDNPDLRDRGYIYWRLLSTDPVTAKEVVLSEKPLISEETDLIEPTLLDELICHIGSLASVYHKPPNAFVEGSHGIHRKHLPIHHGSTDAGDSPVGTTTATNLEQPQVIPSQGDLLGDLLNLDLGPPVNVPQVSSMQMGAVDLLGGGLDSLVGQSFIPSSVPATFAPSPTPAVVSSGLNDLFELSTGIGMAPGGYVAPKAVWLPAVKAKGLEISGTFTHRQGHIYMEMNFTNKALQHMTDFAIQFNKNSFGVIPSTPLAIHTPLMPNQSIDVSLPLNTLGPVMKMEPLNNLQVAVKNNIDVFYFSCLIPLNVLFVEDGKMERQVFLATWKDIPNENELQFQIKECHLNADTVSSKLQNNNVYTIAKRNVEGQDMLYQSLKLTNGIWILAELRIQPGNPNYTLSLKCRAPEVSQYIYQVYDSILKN
Sequence of Beta-adrenergic receptor kinase 1 (Homo sapiens) (P25098 whole entry, looked up): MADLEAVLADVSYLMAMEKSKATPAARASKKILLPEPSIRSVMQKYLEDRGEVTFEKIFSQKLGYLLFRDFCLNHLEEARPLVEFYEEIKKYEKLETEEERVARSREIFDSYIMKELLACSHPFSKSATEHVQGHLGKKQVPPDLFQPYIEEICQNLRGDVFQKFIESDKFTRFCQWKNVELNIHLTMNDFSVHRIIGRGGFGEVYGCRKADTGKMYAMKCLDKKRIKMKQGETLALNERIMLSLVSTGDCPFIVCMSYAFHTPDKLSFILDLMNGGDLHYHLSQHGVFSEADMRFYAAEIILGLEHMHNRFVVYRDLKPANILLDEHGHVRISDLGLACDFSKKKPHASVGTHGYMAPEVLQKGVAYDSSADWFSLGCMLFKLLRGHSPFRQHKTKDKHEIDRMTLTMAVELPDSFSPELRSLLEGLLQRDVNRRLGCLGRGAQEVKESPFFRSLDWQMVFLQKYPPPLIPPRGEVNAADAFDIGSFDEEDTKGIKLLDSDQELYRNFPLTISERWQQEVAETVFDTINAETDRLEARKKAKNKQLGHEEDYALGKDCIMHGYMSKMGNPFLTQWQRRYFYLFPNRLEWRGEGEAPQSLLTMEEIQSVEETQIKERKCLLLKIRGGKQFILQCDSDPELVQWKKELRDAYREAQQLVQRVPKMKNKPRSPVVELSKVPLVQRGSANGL
Sequence of Integrin beta-1 (Homo sapiens) + Integrin alpha-4 (Homo sapiens) (P05556 whole entry, looked up): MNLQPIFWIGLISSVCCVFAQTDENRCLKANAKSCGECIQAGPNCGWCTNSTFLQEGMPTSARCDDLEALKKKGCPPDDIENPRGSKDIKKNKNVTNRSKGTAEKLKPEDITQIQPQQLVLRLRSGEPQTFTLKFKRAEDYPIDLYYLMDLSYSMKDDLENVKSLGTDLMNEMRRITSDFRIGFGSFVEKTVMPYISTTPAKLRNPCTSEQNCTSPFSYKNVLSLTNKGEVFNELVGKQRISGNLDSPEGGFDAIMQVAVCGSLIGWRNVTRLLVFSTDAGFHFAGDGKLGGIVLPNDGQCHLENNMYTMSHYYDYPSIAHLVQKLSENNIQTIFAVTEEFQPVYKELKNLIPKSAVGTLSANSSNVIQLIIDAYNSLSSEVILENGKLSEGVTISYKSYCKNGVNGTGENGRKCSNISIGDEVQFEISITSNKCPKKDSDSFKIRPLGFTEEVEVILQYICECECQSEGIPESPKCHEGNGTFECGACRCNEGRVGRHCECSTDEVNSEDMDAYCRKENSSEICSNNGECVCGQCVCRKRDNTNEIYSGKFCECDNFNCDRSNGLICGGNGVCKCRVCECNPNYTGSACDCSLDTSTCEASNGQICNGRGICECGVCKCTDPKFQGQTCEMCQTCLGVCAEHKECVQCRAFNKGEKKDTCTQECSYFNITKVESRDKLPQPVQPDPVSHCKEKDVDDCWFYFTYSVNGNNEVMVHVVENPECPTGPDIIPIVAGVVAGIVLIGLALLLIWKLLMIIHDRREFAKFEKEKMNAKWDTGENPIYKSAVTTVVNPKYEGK
Sequence of Integrin beta-1 (Homo sapiens) + Integrin alpha-4 (Homo sapiens) (P13612 whole entry, looked up): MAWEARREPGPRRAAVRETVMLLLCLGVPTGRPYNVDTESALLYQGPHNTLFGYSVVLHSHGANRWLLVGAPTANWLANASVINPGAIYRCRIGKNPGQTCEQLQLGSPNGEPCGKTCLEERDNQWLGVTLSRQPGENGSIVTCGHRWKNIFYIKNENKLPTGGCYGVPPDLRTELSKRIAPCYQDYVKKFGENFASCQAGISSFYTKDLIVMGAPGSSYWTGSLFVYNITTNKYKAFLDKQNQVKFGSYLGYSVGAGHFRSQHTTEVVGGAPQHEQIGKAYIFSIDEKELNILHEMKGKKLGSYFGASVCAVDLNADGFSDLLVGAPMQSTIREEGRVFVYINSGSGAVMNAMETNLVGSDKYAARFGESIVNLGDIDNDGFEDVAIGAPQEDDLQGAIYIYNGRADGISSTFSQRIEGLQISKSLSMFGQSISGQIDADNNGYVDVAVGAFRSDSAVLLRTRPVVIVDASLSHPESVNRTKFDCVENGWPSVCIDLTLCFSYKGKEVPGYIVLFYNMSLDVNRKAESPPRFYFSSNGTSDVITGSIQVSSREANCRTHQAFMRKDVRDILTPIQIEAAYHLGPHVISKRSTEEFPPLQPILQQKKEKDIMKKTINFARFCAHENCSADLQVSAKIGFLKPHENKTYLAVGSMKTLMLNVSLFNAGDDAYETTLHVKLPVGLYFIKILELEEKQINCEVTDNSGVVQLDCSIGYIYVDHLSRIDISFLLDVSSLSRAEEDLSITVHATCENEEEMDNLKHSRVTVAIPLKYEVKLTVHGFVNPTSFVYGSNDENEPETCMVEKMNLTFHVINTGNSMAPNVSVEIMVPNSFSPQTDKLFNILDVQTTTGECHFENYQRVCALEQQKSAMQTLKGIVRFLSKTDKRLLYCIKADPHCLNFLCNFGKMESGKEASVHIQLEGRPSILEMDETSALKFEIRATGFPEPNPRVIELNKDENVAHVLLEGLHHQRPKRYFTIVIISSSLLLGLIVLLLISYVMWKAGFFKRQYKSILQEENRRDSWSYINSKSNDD

Structure (SMILES)	percent of DMSO control GFP [1]	GFP response vs DMSO [2]	percent response of DMSO control [3]	GFP response vs DMSO [4]	GFP response, % of DMSO [5]	double positive events [6]	vesicle binding response [6]	inhibition [7]	superoxide response (% of plate) [8]	aptamer binding inhibition [9]	response [10]	inhibition [11]	response [12]	binding (% of control) [13]	efflux inhibition (fraction of control) [14]	inhibition [15]	differentiation response [16]
Cc1nc(NCc2ccco2)c(C#N)c2c1COC(C)(C)C2	102% (inactive)	98.7% (inactive)	96.5% (inactive)	102% (inactive)	92.4% (inactive)	57.7%	99.2% (inactive)	-9.13% (inactive)	123% (inactive)	4% (inactive)	7.11% (inactive)	-2% (inactive)	12% (inactive)	98.8% (inactive)	-0.31 (inactive)	15% (inactive)	-1.65% (inactive)
CN=C(NC#N)NCCSCc1nc[nH]c1C	102% (inactive)	101% (inactive)	109% (inactive)	94.8% (inactive)	102% (inactive)	62.1%	195% (inactive)	-14.5% (inactive)	104% (inactive)	-1% (inactive)	3.13% (inactive)	5.55% (inactive)	0.96% (inactive)	103% (inactive)	-0.44 (inactive)	9% (inactive)	-10.4% (inactive)
COc1cc(C(=S)N(C)C)ccc1O	107% (inactive)	104% (inactive)	113% (inactive)	92.6% (inactive)	116% (inactive)	62.6%	115% (inactive)	-11.8% (inactive)	92.7% (inactive)	-1% (inactive)	8.54% (inactive)	-1.41% (inactive)	3.06% (inactive)	101% (inactive)	-0.005 (inactive)	-8% (inactive)	15.9% (inactive)
CN1CCc2c(n(CC(O)CN(CCO)CCO)c3ccccc23)C1=O (stereo not given)	92.6% (inactive)	143% (active)	97.9% (inactive)	82% (inactive)	99.6% (inactive)	52.3%	195% (inactive)	-9.06% (inactive)	100% (inactive)	0% (inactive)	-17.4% (inactive)	13.6% (inactive)	-1.82% (inactive)	104% (inactive)	0.09 (inactive)	8% (inactive)	-9.83% (inactive)
O=C(O)c1cnccn1	103% (inactive)	94.7% (inactive)	93.8% (inactive)	108% (inactive)	106% (inactive)	65%	160% (inactive)	21% (inactive)	102% (inactive)	4% (inactive)	-18.2% (inactive)	-5% (inactive)	2.35% (inactive)	104% (inactive)	-0.21 (inactive)	6% (inactive)	-4.99% (inactive)
